Bioassay records: PubChem, several laboratories
Rows were chosen to be rich in hits. Some 3% of all compounds tested hit in one or more screens of this group.
NALP1 yeast inh: NALP1 inflammasome inhibitors in reconstituted yeast, colorimetric, S. cerevisiae, triplicate retest. S. cerevisiae NALP1/ASC/caspase-1 growth, X-gal OD620, 72 h. inhibition, % at 10 µM. hit rate 0.61% among 280,000. AID 2071, 2009; in the data active means inhibition mostly above about 24%, no sharp cut-off; inactive means mostly below about 32%
CHT allo act: CHT positive allosteric modulators, primary screen, cell-based, membrane potential dye, choline EC20; High affinity choline transporter 1 (Homo sapiens), Q9GZV3; CHT-expressing cells; hits give high values; LV-AA mutant CHT in HEK293 cells; hit rate 0.49% among 310,000; AID 488977, 2010; B-score at 10 µM;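 active means initial fluorescence not abnormally high and integrated response B-score, plate-corrected, over 3 SD above library mean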
Target sequence (Q9GZV3 whole entry, looked up): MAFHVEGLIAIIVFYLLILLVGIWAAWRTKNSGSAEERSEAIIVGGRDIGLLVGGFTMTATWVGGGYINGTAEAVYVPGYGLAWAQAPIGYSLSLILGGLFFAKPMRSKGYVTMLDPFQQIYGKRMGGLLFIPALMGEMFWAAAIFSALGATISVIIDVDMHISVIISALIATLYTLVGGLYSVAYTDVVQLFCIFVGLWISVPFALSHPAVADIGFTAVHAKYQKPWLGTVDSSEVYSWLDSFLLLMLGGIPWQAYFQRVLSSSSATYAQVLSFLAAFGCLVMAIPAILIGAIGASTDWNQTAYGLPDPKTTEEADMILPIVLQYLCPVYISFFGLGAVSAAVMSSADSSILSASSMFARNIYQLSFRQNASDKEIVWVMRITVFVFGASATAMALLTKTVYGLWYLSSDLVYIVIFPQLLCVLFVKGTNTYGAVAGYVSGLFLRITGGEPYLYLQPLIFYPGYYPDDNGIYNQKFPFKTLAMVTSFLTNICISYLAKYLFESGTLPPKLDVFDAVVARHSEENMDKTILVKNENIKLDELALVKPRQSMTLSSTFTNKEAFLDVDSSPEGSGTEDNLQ
A1 inh: caspase 3/7 activation in MEF A1-2A-BIM cells, primary screen, A1 inhibitor project, cell-based, luminescence, HTS | AID 2462, 2010 | caspase activation, % (concentration not given with the values) | hit rate 0.066% among 330,000 | Caspase-Glo 3/7 luminescence, 3 h; percent of clofoctol response, vehicle zero;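 active means over half of replicate activation scores above 10%, or exactly half above 10 with the replicate mean above 10; inconclusive means replicate mean below 10 yet half the replicates above 10; inactive means over half of replicates below 10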
NALP3 yeast inh: NALP3 inflammasome inhibitors in reconstituted yeast, primary screen, luminescence, uHTS. Yeast reconstituted NLRP3/ASC/caspase-1, beta-gal luminescence, 24 h. inhibition, % at 10 µM. hit rate 0.39% among 330,000. AID 2825, 2010;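 active means inhibition of 50% or more; inactive means inhibition below 50%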;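 further: plate controls were induced DMSO wells for no effect and uninduced yeast grown without galactose for full effect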
CHT inh: inhibitors of human choline transporter CHT. High affinity choline transporter 1 (Homo sapiens), Q9GZV3. CHT-expressing cells, membrane potential dye, choline response; hits give low values. B-score at 10 µM. hit rate 0.86% among 310,000. AID 488975, 2010;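 active means B-score over 3 SD under the library average, and starting fluorescence ratio not unusually high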;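 further: choline stimulus applied at its EC90 after an EC20 pre-addition; B-score computed on integrated fluorescence ratio after choline addition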
Mot1-301 SUMO: yeast Mot1-301 growth rescue at high temperature, primary screen, SUMOylation pathway inhibitor project, S. cerevisiae, ATP luminescence, 38.5C | S. cerevisiae Mot1-301 growth rescue; percent above DMSO median, 100 means doubled | growth rescue, % at 18.8 µM | hit rate 1% among 320,000;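 active means every valid replicate shows activation above 250% relative to neutral control wells; inactive means the rest, any valid replicate at or below 250%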;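 further: OY570 slx delta 5 strain wells were the positive control but not used for scaling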
Starred values were filed as active, the others as inactive.

Screening COC(=O)C(C)Oc1ccc(-c2nccc(-c3ccccn3)n2)cc1 (centres undefined) returned NALP1 yeast inh 0, CHT allo act inactive, A1 inh 0, NALP3 yeast inh -2, CHT inh inactive and Mot1-301 SUMO 52.
Screening O=C(CCc1ccccc1)NNC(=O)c1ccc(Cl)cc1 returned NALP1 yeast inh 10, CHT allo act inactive, A1 inh 1, NALP3 yeast inh 18, CHT inh inactive and Mot1-301 SUMO -22.
Screening COc1cccc(/C=N/NC(=O)c2ccoc2C)c1 returned NALP1 yeast inh 36*, CHT allo act inactive, A1 inh -9, NALP3 yeast inh 16, CHT inh inactive and Mot1-301 SUMO -11.
Screening CC(OC(=O)Cn1cnc2c1c(=O)n(C)c(=O)n2C)C(=O)NC(C)c1ccc(Cl)cc1Cl (centres undefined) returned CHT allo act inactive, A1 inh 0, NALP3 yeast inh 21, CHT inh inactive and Mot1-301 SUMO -2.
`O=c1[nH]c(-c2ccc(F)cc2)nc2c1sc(=S)n2-c1ccccc1` gave NALP1 yeast inh 26, CHT allo act inactive, A1 inh 0, NALP3 yeast inh 5, CHT inh inactive and Mot1-301 SUMO 966*.
`CCOC(=O)N1CCN(Cc2cc(=O)oc3cc4c(cc23)CCC4)CC1` gave NALP1 yeast inh 10, CHT allo act inactive, A1 inh 1, NALP3 yeast inh 17, CHT inh inactive and Mot1-301 SUMO 10.
`COc1cc(-c2nc(S(=O)(=O)c3ccc(C)cc3)c(N(C)C)o2)cc(OC)c1OC` gave NALP1 yeast inh 9, CHT allo act inactive, A1 inh 1, NALP3 yeast inh -14, CHT inh inactive and Mot1-301 SUMO 8.
`COC(=O)C1CCN(Cc2cn(Cc3ccccc3)nc2-c2cc3ccccc3o2)CC1` gave NALP1 yeast inh 32*, CHT allo act inactive, A1 inh 0, NALP3 yeast inh 20 and CHT inh inactive.
For COCCN(C(=O)c1csnn1)C(C(=O)NC1CCCCC1)c1ccc(Cl)cc1 (centres undefined) the results were NALP1 yeast inh 5, CHT allo act inactive, A1 inh 0, NALP3 yeast inh 15, CHT inh inactive and Mot1-301 SUMO -6.
COc1ccccc1CC(=O)NC1CCCc2ccccc21 (centres undefined) was read as NALP1 yeast inh -6, CHT allo act inactive, A1 inh 2, NALP3 yeast inh -36, CHT inh inactive and Mot1-301 SUMO 8.
Screening COc1cc2c(cc1OC)CN(C(=O)CNC(=O)c1ccc(OC(F)F)cc1)CC2 returned NALP1 yeast inh 10, CHT allo act inactive, A1 inh 0, NALP3 yeast inh 12, CHT inh inactive and Mot1-301 SUMO -15.
For O=C(NC(Cc1ccccc1)C(=O)O)/C(=C/c1ccc([N+](=O)[O-])cc1)NC(=O)c1ccco1 (centres undefined) the results were NALP1 yeast inh 5, CHT allo act inactive, A1 inh 1, NALP3 yeast inh 9, CHT inh inactive and Mot1-301 SUMO -7.
For Cc1ccc(-n2c(=O)c(C#N)cc3c(=O)n4cccc(C)c4nc32)cc1 the results were NALP1 yeast inh 37*, CHT allo act inactive, A1 inh -1, NALP3 yeast inh 13, CHT inh inactive and Mot1-301 SUMO -18.
COc1ccc(NS(=O)(=O)c2c(C)cc(C)cc2C)cn1 was read as NALP1 yeast inh 5, CHT allo act inactive, A1 inh 2, NALP3 yeast inh -11, CHT inh inactive and Mot1-301 SUMO 21.
Screening CCN(CC)CCCN1C(=O)C2C(C(=O)Nc3ccc(C(C)C)cc3)C3C=CC2(O3)C1C(=O)NC1CCCCC1 (centres undefined) returned NALP1 yeast inh 11, CHT allo act inactive, A1 inh 2, NALP3 yeast inh 15, CHT inh inactive and Mot1-301 SUMO 8.
For CC(=O)NC(CC(=O)NNC(=O)c1cc2ccccc2cc1O)c1ccccc1 (centres undefined) the results were NALP1 yeast inh -5, CHT allo act inactive, A1 inh 0, NALP3 yeast inh -4, CHT inh inactive and Mot1-301 SUMO -10.
O=C(O)c1cccc(N/N=C(\N=Nc2ccccc2)c2ccccc2)c1 was read as CHT allo act inactive, A1 inh -1, NALP3 yeast inh 26, CHT inh -6.4* and Mot1-301 SUMO 193.
Screening CCOC(=O)C1CCN(C(=O)c2cc(S(=O)(=O)N3CCOCC3)c(Cl)cc2Cl)CC1 returned NALP1 yeast inh 17, CHT allo act inactive, A1 inh 0, NALP3 yeast inh 6, CHT inh inactive and Mot1-301 SUMO 285*.
For Cc1cc(Nc2cccc([N+](=O)[O-])c2)c2ccccc2n1 the results were NALP1 yeast inh 0, CHT allo act inactive, A1 inh 1, NALP3 yeast inh -8, CHT inh inactive and Mot1-301 SUMO -24.
Cc1ccc(-c2cc(C(=O)O)c3cc(Br)ccc3n2)o1 was read as NALP1 yeast inh 8, CHT allo act inactive, A1 inh 0, NALP3 yeast inh 4, CHT inh inactive and Mot1-301 SUMO 39.
Screening Cc1cc(C)n(C(C[N+](=O)[O-])c2ccc(Cl)cc2)n1 (centres undefined) returned NALP1 yeast inh 101*, CHT allo act inactive, A1 inh 1, NALP3 yeast inh 22, CHT inh inactive and Mot1-301 SUMO 279*.
For CCCOc1ccc(C(=O)Nc2ccc(N3CCN(C(=O)c4ccco4)CC3)cc2)cc1 the results were NALP1 yeast inh 6, CHT allo act inactive, A1 inh 0, NALP3 yeast inh 5, CHT inh inactive and Mot1-301 SUMO -1.
`O=C(c1ccc(COc2ccc(Cl)cc2)o1)N1CCN(Cc2ccc3c(c2)OCO3)CC1` gave NALP1 yeast inh 25, CHT allo act inactive, A1 inh 0, NALP3 yeast inh 26, CHT inh inactive and Mot1-301 SUMO 402*.
Screening CCn1c(NCc2ccco2)nc2ccccc21 returned NALP1 yeast inh 24*, CHT allo act inactive, A1 inh 0, NALP3 yeast inh -2, CHT inh inactive and Mot1-301 SUMO -5.
`Cc1ccc([C@@H]2CC=C(C(=O)O)[C@H](c3cccc(Cl)c3)N2S(=O)(=O)c2ccccc2C)cc1` gave A1 inh 0, NALP3 yeast inh -16 and Mot1-301 SUMO 295*.
For O=C(CN1C(=O)NC2(CCCC2)C1=O)NCc1ccco1 the results were A1 inh 0, NALP3 yeast inh -3 and Mot1-301 SUMO 5.
Screening Cc1ccc2c(c1)C(=O)C(=O)N2Cc1ccc(Br)cc1 returned A1 inh 5.9*, NALP3 yeast inh 30 and Mot1-301 SUMO 187.
